# Where “and” joins values, the source holds several entries; their conditions need not be identical. Equal values may be shown once. The panel holds about 83,000 compounds, 20% with a hit somewhere; the sample as a whole holds those more often.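 Note: values are percent growth. 100 is the growth of untreated cells, values between 100 and 0 indicate rising inhibition; between -100 and 0 indicates cell death.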 Calls of active or inactive are those of the source. The calls were made as follows: active = growth percent below 10; inactive = the rest.
# How the values were obtained:
# Assay in all cases: NCI-60 one-dose screen, 48 h (100 = growth as untreated, 0 = no growth, -100 = all killed)
# HCT-15 colon = tested on: HCT-15 colon
# HT29 colon = tested on: HT29 colon
# SNB-75 CNS = tested on: SNB-75 CNS
# SNB-19 CNS = tested on: SNB-19 CNS
# U251 CNS = tested on: U251 CNS
# PC-3 prostate = tested on: PC-3 prostate
# SK-MEL-5 melanoma = tested on: SK-MEL-5 melanoma
# UACC-62 melanoma = tested on: UACC-62 melanoma
# LOX IMVI melanoma = tested on: LOX IMVI melanoma
# SK-MEL-28 melanoma = settings: 10 µM unless noted
# SK-MEL-2 melanoma = tested on: SK-MEL-2 melanoma
# EKVX NSCLC = tested on: EKVX NSCLC
# SN12C renal = tested on: SN12C renal
# UO-31 renal = tested on: UO-31 renal
# TK-10 renal = tested on: TK-10 renal
# ACHN renal = tested on: ACHN renal
# CAKI-1 renal = tested on: CAKI-1 renal
# A498 renal = settings: 10 µM unless noted
# CCRF-CEM leukemia = tested on: CCRF-CEM leukemia
# MOLT-4 leukemia = settings: 10 µM unless noted
smiles,measurement,setting,value
CC1(C)OB(c2ccc(Cn3cc(F)c(=O)[nH]c3=O)cc2)OC1(C)C,growth,HCT-15 colon; 10 µM,101% (inactive)
same,growth,HCT-15 colon; 50 µM,68.1% (inactive)
same,growth,HT29 colon; 10 µM,112% (inactive)
same,growth,HT29 colon; 50 µM,24.3% (inactive)
same,growth,SNB-75 CNS; 10 µM,103% (inactive)
same,growth,SNB-75 CNS; 50 µM,38.3% (inactive)
same,growth,SNB-19 CNS; 10 µM,103% (inactive)
same,growth,SNB-19 CNS; 50 µM,70.6% (inactive)
same,growth,U251 CNS; 10 µM,105% (inactive)
same,growth,U251 CNS; 50 µM,82.6% (inactive)
same,growth,PC-3 prostate; 10 µM,101% (inactive)
same,growth,PC-3 prostate; 50 µM,55.4% (inactive)
same,growth,SK-MEL-5 melanoma; 10 µM,98.4% (inactive)
same,growth,SK-MEL-5 melanoma; 50 µM,38.8% (inactive)
same,growth,UACC-62 melanoma; 10 µM,89.8% (inactive)
same,growth,UACC-62 melanoma; 50 µM,29.1% (inactive)
same,growth,LOX IMVI melanoma; 10 µM,98.2% (inactive)
same,growth,LOX IMVI melanoma; 50 µM,52.6% (inactive)
same,growth,SK-MEL-28 melanoma,99.4% (inactive)
same,growth,SK-MEL-2 melanoma; 10 µM,113% (inactive)
same,growth,SK-MEL-2 melanoma; 50 µM,41.5% (inactive)
same,growth,EKVX NSCLC; 10 µM,106% (inactive)
same,growth,EKVX NSCLC; 50 µM,72.1% (inactive)
same,growth,SN12C renal; 10 µM,102% (inactive)
same,growth,SN12C renal; 50 µM,80.8% (inactive)
same,growth,UO-31 renal; 10 µM,87.3% (inactive)
same,growth,UO-31 renal; 50 µM,72.8% (inactive)
same,growth,TK-10 renal; 10 µM,102% (inactive)
same,growth,TK-10 renal; 50 µM,79.3% (inactive)
same,growth,ACHN renal; 10 µM,103% (inactive)
same,growth,ACHN renal; 50 µM,92.1% (inactive)
same,growth,CAKI-1 renal; 10 µM,85.7% (inactive)
same,growth,CAKI-1 renal; 50 µM,75.1% (inactive)
same,growth,A498 renal,25.6% [50 µM] (inactive)
same,growth,CCRF-CEM leukemia; 10 µM,112% (inactive)
same,growth,CCRF-CEM leukemia; 50 µM,37.7% (inactive)
CN(C)CCCN1c2ccccc2Sc2ccc(Cl)cc21,growth,HCT-15 colon; 10 µM unless noted,73.4% (inactive) and 109% (inactive) and 88.5% (inactive)
same,growth,HT29 colon; 10 µM unless noted,27.4% (inactive) and 120% (inactive) and 62.9% (inactive)
same,growth,SNB-75 CNS; 10 µM unless noted,48.3% (inactive) and 106% (inactive) and 58.8% (inactive)
same,growth,SNB-19 CNS; 10 µM unless noted,98.2% (inactive) and 92.4% (inactive) and 94.5% (inactive)
same,growth,U251 CNS; 10 µM unless noted,78.1% (inactive) and 106% (inactive) and 93.4% (inactive)
same,growth,PC-3 prostate; 10 µM unless noted,67.3% (inactive) and 103% (inactive) and 80.3% (inactive)
same,growth,SK-MEL-5 melanoma; 10 µM unless noted,3.06% (active) and 102% (inactive) and 79% (inactive)
same,growth,UACC-62 melanoma; 10 µM unless noted,75.3% (inactive) and 89.8% (inactive) and 88.9% (inactive)
same,growth,LOX IMVI melanoma; 10 µM unless noted,78.3% (inactive) and 113% (inactive) and 100% (inactive)
same,growth,SK-MEL-28 melanoma,83.6% (inactive) and 108% (inactive) and 98.8% (inactive)
same,growth,SK-MEL-2 melanoma; 10 µM unless noted,77.6% (inactive) and 107% (inactive) and 112% (inactive)
same,growth,EKVX NSCLC; 10 µM unless noted,91.6% (inactive) and 147% (inactive)
same,growth,SN12C renal; 10 µM unless noted,66.7% (inactive) and 117% (inactive) and 78.8% (inactive)
same,growth,UO-31 renal; 10 µM unless noted,54.4% (inactive) and 89.3% (inactive) and 50.3% (inactive)
same,growth,TK-10 renal; 10 µM unless noted,122% (inactive) and 92.6% (inactive)
same,growth,ACHN renal; 10 µM unless noted,44.8% (inactive) and 108% (inactive) and 68.7% (inactive)
same,growth,CAKI-1 renal; 10 µM unless noted,75.1% (inactive) and 257% (inactive) and 52.5% (inactive)
same,growth,A498 renal,105% (inactive) and 120% (inactive) and 108% (inactive)
same,growth,CCRF-CEM leukemia; 10 µM unless noted,73.6% (inactive) and 98.7% (inactive)
same,growth,MOLT-4 leukemia,69.7% (inactive) and 102% (inactive) and 83.3% (inactive)
OC(COc1cccc2ccccc12)CN1CCN(c2ccc(Cl)cc2)CC1 (stereo not given),growth,HCT-15 colon; 10 µM unless noted,87.4% (inactive) and 101% (inactive)
same,growth,HT29 colon; 10 µM unless noted,82.9% (inactive) and 88.9% (inactive)
same,growth,SNB-75 CNS; 10 µM unless noted,73.7% (inactive) and 88% (inactive)
same,growth,SNB-19 CNS; 10 µM unless noted,87.6% (inactive) and 90.2% (inactive)
same,growth,U251 CNS; 10 µM unless noted,69.9% (inactive) and 108% (inactive)
same,growth,PC-3 prostate; 10 µM unless noted,88.4% (inactive)
same,growth,SK-MEL-5 melanoma; 10 µM unless noted,87.6% (inactive) and 102% (inactive)
same,growth,UACC-62 melanoma; 10 µM unless noted,98% (inactive) and 85% (inactive)
same,growth,LOX IMVI melanoma; 10 µM unless noted,86.3% (inactive) and 82.2% (inactive)
same,growth,SK-MEL-28 melanoma,107% (inactive) and 114% (inactive)
same,growth,SK-MEL-2 melanoma; 10 µM unless noted,103% (inactive) and 98.8% (inactive)
same,growth,EKVX NSCLC; 10 µM unless noted,108% (inactive) and 94.9% (inactive)
same,growth,SN12C renal; 10 µM unless noted,98.5% (inactive) and 97.8% (inactive)
same,growth,UO-31 renal; 10 µM unless noted,80.2% (inactive) and 63.6% (inactive)
same,growth,TK-10 renal; 10 µM unless noted,70.8% (inactive) and 101% (inactive)
same,growth,ACHN renal; 10 µM unless noted,68.6% (inactive) and 102% (inactive)
same,growth,CAKI-1 renal; 10 µM unless noted,85.5% (inactive)
same,growth,A498 renal,92.3% (inactive) and 77% (inactive)
same,growth,CCRF-CEM leukemia; 10 µM unless noted,83.3% (inactive)
same,growth,MOLT-4 leukemia,110% (inactive)
CC(=O)c1ccccc1O,growth,HCT-15 colon; 10 µM unless noted,112% (inactive) and 105% (inactive) and 223% (inactive)
same,growth,HT29 colon; 10 µM unless noted,107% (inactive) and 99.2% (inactive) and 111% (inactive)
same,growth,SNB-75 CNS; 10 µM unless noted,107% (inactive) and 93% (inactive) and 97.7% (inactive)
same,growth,SNB-19 CNS; 10 µM unless noted,102% (inactive) and 105% (inactive) and 94.1% (inactive)
same,growth,U251 CNS; 10 µM unless noted,108% (inactive) and 98.7% (inactive) and 104% (inactive)
same,growth,PC-3 prostate; 10 µM unless noted,102% (inactive) and 83.5% (inactive) and 91.7% (inactive)
same,growth,SK-MEL-5 melanoma; 10 µM unless noted,100% (inactive) and 102% (inactive)
same,growth,UACC-62 melanoma; 10 µM unless noted,101% (inactive) and 105% (inactive)
same,growth,LOX IMVI melanoma; 10 µM unless noted,100% (inactive) and 92.7% (inactive) and 103% (inactive)
same,growth,SK-MEL-28 melanoma,103% (inactive) and 91.7% (inactive) and 109% (inactive)
same,growth,SK-MEL-2 melanoma; 10 µM unless noted,107% (inactive) and 98.5% (inactive) and 111% (inactive)
same,growth,EKVX NSCLC; 10 µM unless noted,99.7% (inactive) and 108% (inactive) and 104% (inactive)
same,growth,SN12C renal; 10 µM unless noted,98.1% (inactive) and 104% (inactive) and 98.7% (inactive)
same,growth,UO-31 renal; 10 µM unless noted,80% (inactive) and 90.5% (inactive) and 68.1% (inactive)
same,growth,TK-10 renal; 10 µM unless noted,104% (inactive) and 95.9% (inactive) and 95.7% (inactive)
same,growth,ACHN renal; 10 µM unless noted,105% (inactive) and 101% (inactive) and 104% (inactive)
same,growth,CAKI-1 renal; 10 µM unless noted,92.5% (inactive) and 99.4% (inactive) and 87.3% (inactive)
same,growth,A498 renal,92.5% (inactive) and 86.6% (inactive)
same,growth,CCRF-CEM leukemia; 10 µM unless noted,107% (inactive) and 104% (inactive) and 101% (inactive)

# Reference: PubChem BioAssay (NCI)
